Screens (PubChem BioAssay)
FLuc counter: inhibits or activates purified firefly luciferase, miR-21 counter-screen; hit rate 6.9% among 360,000; purified FLuc, Km substrates, luminescence inhibition; Potency, µM (doses to about 57.5 µM), for the others: top-dose activity change, negative = inhibition, most hits filed as inhibitors;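 note: plate controls were vehicle for no effect and reference inhibitor for full effect; nearly all actives have a fitted effect of over 55% in size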
Target sequence (P08659 whole entry, looked up): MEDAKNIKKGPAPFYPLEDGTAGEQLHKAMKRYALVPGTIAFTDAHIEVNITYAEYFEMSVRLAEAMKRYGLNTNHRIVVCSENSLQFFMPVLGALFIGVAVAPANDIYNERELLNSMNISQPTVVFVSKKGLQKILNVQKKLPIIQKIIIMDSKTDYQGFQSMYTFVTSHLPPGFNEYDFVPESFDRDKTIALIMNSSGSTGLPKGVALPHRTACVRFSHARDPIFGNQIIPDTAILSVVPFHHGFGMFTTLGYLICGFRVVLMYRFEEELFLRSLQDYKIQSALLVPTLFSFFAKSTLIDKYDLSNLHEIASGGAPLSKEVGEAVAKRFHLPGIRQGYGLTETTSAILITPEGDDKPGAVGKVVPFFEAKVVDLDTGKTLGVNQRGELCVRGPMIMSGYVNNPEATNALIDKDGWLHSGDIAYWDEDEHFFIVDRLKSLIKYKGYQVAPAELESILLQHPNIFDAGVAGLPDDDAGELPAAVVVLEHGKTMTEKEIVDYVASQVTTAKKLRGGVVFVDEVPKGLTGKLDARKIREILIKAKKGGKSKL
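Purified P. pyralis luciferase (10nM final) with 10uM D-luciferin and 10uM ATP (Km levels) in 50mM Tris acetate pH 7.5, 10mM Mg acetate, 0.01% Tween-20, 0.05% BSA; qHTS 6-point titration, ~60 µM downward; luminescence read.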
SMN2 splice enh: increases expression of the SMN2 splice variant. Potency, µM (titrated, usually from 46.1 µM), for inactives: at the highest dose activity change, positive = activation, actives largely listed as activators. HEK293 SMN2-luciferase splicing reporter, luminescence, 30-36 h. AID 1458. hit rate 2.8% among 210,000; note: % of control where 0% means no effect; nearly all actives have a fitted effect of over 55% in size
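qHTS luciferase splicing reporter: luminescence rises when SMN2 exon 7 is included in transfected HEK293 cells. Compound exposure lasted 30-36 h at 37C, with 4.5 mM final sodium butyrate as control, followed by a ONE-Glo read.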
Rab9 prom act: Rab9 promoter activation | Huh7 Rab9 promoter-luciferase reporter, luminescence, 24 h | Potency, µM (highest dose often 9.22 µM), for the others: at the highest dose activation, negative = inhibition, actives largely listed as activators | hit rate 2.8% among 320,000 | AID 485297; note: % of control where 0% means no effect; nearly all actives have a fitted effect of over 60% in size
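Huh7 cells stably carrying Rab9 promoter–luciferase reporter, plated 1500 cells/well, compound added after 2 h and incubated 24 h at 37 °C; luciferase luminescence then read after 10 min with detection reagent.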
NPC1 promoter act: activates the NPC1 promoter. hit rate 2.4% among 320,000. Huh7 NPC1 promoter luciferase reporter, 24 h. Potency, µM (highest dose often 9.22 µM), inactives show top-dose activation, hits mostly activators; note: % of control where 0% means no effect; nearly all actives have a fitted effect of over 60% in size
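In 1536-well qHTS, Huh7 cells harboring an NPC1 promoter–luciferase construct received compound for 24 h; activation was quantified by luminescence following luciferase reagent addition.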
Luc counter: blocks Kinase-Glo luciferase, a counter-screen artifact; hit rate 0.28% among 200,000; Kinase-Glo luciferase, ATP luminescence, 8 min; Potency, µM (doses to about 38.3 µM), without a hit: at the highest dose activity change, negative = inhibition, hits mostly inhibitors; AID 1379; Q27757; note: % is set by controls: 0 for no effect and ±100 for the full control effect; nearly all actives have a fitted effect of over 60% in size
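Kinase-Glo luciferase light output from ATP and luciferin was measured with 10 uM ATP, within the enzyme's linear range. Buffer: 50 mM imidazole pH 7.2, 50 mM KCl, 7 mM MgCl2, 0.01% Tween 20, 0.05% BSA; luminescence read after 8 min at ambient temperature.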
ELG1 genotox: induces genotoxicity in HEK293T cells with luciferase-tagged ELG1; hit rate 1.3% among 330,000; HEK293T ELG1-luciferase reporter, luminescence, 16 h; Potency, µM (doses to about 46 µM), inactives show top-dose activity change, positive = activation, actives largely listed as activators; note: % of control where 0% means no effect; nearly all actives have a fitted effect of over 60% in size
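16 hr compound incubation (37 °C, 5% CO2) of HEK293T cells carrying luciferase-tagged ELG1; luciferase then measured by ONE-Glo luminescence after 30 min at RT.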
* hit, by the source's call; [ ] = another dose, or the depositor's remark. This is a sample that favours compounds with a hit; in the whole collection about 7.4% have one here. Calls come from the whole dose curve; as a rule, active = well fitted curve in the direction sought with a large enough effect; inconclusive = small, poorly fitted or top-dose-only effect, or another doubt; inactive = no such curve, though single readings can be large; an effect the other way counts as inactive or inconclusive. Potency is the fitted concentration of half-maximal effect.

Cc1ccccc1NC(=S)c1ccc2ccccc2n1 was read as FLuc counter 13µM*, Rab9 prom act -2%, NPC1 promoter act 23% and ELG1 genotox inconclusive.
Screening N#C/C(=C/c1ccc(N2CCCCC2)o1)C(=O)Nc1ccc(Cl)cc1 returned FLuc counter 0.6µM*, SMN2 splice enh 3.2µM*, Rab9 prom act 2.2µM*, NPC1 promoter act 2µM*, Luc counter -1% and ELG1 genotox 2.3µM*.
Screening Cc1ccc(NC(=O)CCCn2nc(C)c3sc4ccccc4c3c2=O)c(Cl)c1 returned FLuc counter 6µM*.
Screening CC(=O)[C@H]1CC[C@@H]2[C@]1(C)CC=C1[C@@]23C=C[C@]2(C[C@H](O)CC[C@@]12C)[C@H](C(=O)O)[C@@H]3C(=O)O returned SMN2 splice enh -4%[9.22 µM] and Luc counter 1%[7.66 µM].
`CC(C)[C@@H](CC(=O)N[C@@H]1CCCC[C@H]1C(=O)N[C@H](CC(=O)N[C@@H](CCC(=O)O)CC(=O)O)Cc1c[nH]c2ccccc12)NC(=O)C[C@H](CO)NC(=O)[C@@H]1CCCC[C@H]1N` gave SMN2 splice enh 9% and Luc counter -3%.
CCOC(=O)CNc1c(-c2ccc(Cl)cc2)nc2cnccn12 was read as FLuc counter -14%, SMN2 splice enh 4%, Rab9 prom act 1%, NPC1 promoter act -1%, Luc counter 0% and ELG1 genotox 0%.
Screening O=C1[C@@H]2CSC(c3ccc(Cl)cc3)N2C(=O)N1c1ccccc1 (stereo not given in full) returned FLuc counter 0% and SMN2 splice enh 0%.
Screening COc1ccccc1Cn1c(/C=C/c2ccccc2)nc2ccccc21 returned FLuc counter 3µM*, SMN2 splice enh inconclusive, Rab9 prom act inconclusive, NPC1 promoter act 18%, Luc counter -22% and ELG1 genotox 16%.
For CC(=O)Nc1cccc(C(=O)/C=C/c2ccc(N(C)C)cc2)c1 the results were FLuc counter 2.7µM*, SMN2 splice enh 5%, Rab9 prom act 25%, NPC1 promoter act 2%, Luc counter 2% and ELG1 genotox inconclusive.
Screening CCCCc1ccc(NC(=O)Nc2cccnc2)cc1 returned FLuc counter 6µM*, Rab9 prom act inconclusive, NPC1 promoter act inconclusive and ELG1 genotox inconclusive.
O=C(N/N=C/c1ccc(OC2CSC2)cc1)c1ccccc1 was read as FLuc counter 2.4µM*, SMN2 splice enh 21%, Rab9 prom act 2.2µM*, NPC1 promoter act 3.2µM*, Luc counter -19% and ELG1 genotox inconclusive.
`O=C(CSc1nc(=O)n(Cc2ccncc2)c2c1CCC2)Nc1ccc(F)cc1F` gave FLuc counter -1%.
For Cc1ccc(-c2cn(-c3ccc(Cl)cc3)c(S(=O)(=O)CC(=O)Nc3ccccc3)n2)cc1 the results were FLuc counter inconclusive and SMN2 splice enh 3.2µM*.
`O=C(Nc1ccc(NC(=O)c2cccs2)cc1)c1cccnc1` gave FLuc counter 5%, SMN2 splice enh 8%, Rab9 prom act 19%, NPC1 promoter act 7%, Luc counter -1% and ELG1 genotox 1%.
`CCOc1ccccc1CNC(=O)Cn1cc2c(n1)-c1c(oc(C(=O)N3CCCC3)c1C)CC2` gave FLuc counter 3%.
For Fc1ccc(/C=C/c2nnc(-c3cccs3)o2)cc1 the results were FLuc counter 2.7µM*, SMN2 splice enh 13µM*, Rab9 prom act 1.1µM*, NPC1 promoter act 2.2µM*, Luc counter -5% and ELG1 genotox 10µM*.
`O=C(Cc1ccc(Cl)c(Cl)c1)OCC(=O)c1ccc[nH]1` gave FLuc counter -13%, SMN2 splice enh -13%, Rab9 prom act 3%, NPC1 promoter act -6%, Luc counter -8% and ELG1 genotox -1%.
`Cc1nc(NC(=O)c2ccc(Cl)cc2)sc1Cc1ccc2c(c1)OCO2` gave FLuc counter inconclusive, SMN2 splice enh -22%, Rab9 prom act -13%, NPC1 promoter act -17%, Luc counter -3% and ELG1 genotox 8%.
For Cn1cccc1/C=C1\SC(=Nc2ccc(O)cc2)NC1=O the results were FLuc counter inconclusive, Rab9 prom act -6%, NPC1 promoter act 23% and ELG1 genotox 16µM*.
